Holding throughout (assay): DAPPL (digital affinity profiling via proximity ligation, sequencing); 10 mM Tris-HCl pH 7.5, 50 mM NaCl, 1 mM DTT, 4% glycerol, room temperature, 30 min; GST-TFs on glutathione beads, 16-mer random dsDNA library, 0.1% formaldehyde crosslink after washing; high values mean tight binding
Holding throughout (conditions): protein: recombinant; tags: N-terminal GST; dsDNA, one strand shown

One test addresses T1, ERF (Homo sapiens, UniProt P50548 1-548).
T1 sequence: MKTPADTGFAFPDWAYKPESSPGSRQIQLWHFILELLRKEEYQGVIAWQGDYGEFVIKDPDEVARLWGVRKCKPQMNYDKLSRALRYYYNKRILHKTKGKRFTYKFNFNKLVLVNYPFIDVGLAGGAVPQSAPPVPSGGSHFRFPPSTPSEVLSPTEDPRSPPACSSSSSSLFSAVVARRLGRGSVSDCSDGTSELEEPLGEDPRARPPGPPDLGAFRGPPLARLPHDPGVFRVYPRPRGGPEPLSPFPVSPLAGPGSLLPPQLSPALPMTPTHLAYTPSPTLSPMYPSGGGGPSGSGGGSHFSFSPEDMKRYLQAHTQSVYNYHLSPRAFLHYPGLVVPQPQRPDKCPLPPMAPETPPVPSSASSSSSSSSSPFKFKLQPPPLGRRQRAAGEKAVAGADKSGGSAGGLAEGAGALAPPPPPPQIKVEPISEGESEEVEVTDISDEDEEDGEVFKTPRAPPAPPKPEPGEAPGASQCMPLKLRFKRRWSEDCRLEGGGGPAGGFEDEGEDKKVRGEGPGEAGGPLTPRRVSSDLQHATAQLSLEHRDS
In short, it runs like this:
(§1)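 Binding signal is each hexamer's read frequency for a factor divided by its frequency in the tag-only sample. The factors were GST-fused human transcription factors from yeast, captured on glutathione beads, DNA-barcoded and pooled with that sample. Pools were incubated with 200 nmole of a random double-stranded 16-mer DNA library in Tris/NaCl/DTT/glycerol buffer at room temperature for 30 min, then washed, crosslinked with 0.1% formaldehyde, proximity-ligated with BsaI/T4 ligase (1 h, 37 °C), PCR-amplified and sequenced on an Illumina NextSeq500.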

The target in a further test is T2, ETV3L (Homo sapiens, UniProt Q6ZN32 1-361).
T2 sequence: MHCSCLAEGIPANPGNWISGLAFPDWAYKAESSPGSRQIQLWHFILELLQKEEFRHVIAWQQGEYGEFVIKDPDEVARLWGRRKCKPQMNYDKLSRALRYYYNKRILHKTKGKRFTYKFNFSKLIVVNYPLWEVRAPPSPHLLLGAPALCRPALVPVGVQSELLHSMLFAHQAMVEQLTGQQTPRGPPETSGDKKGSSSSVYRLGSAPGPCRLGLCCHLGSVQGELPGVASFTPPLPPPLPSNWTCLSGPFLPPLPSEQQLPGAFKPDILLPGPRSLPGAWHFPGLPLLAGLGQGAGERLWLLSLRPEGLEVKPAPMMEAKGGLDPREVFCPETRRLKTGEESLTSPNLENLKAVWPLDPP
Put shortly: as §1

The next test concerns the target T3, ETS2 (Homo sapiens, UniProt P15036 1-469).
T3 sequence: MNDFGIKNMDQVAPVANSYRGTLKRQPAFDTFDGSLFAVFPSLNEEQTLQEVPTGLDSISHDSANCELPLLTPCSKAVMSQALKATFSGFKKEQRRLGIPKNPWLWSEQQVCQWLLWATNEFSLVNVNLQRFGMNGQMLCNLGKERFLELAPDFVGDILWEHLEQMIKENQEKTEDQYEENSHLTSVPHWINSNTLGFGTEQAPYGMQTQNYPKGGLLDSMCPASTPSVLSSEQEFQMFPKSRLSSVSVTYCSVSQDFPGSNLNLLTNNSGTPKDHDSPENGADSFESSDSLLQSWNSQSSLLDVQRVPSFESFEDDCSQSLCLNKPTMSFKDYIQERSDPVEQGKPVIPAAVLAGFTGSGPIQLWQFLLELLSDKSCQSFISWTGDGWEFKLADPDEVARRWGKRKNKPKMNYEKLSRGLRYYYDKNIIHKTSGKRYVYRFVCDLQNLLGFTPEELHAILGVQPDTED
In short, it runs like this: as §1

In a further test the target is T4, SPDEF (Homo sapiens, UniProt O95238 1-335).
T4 sequence: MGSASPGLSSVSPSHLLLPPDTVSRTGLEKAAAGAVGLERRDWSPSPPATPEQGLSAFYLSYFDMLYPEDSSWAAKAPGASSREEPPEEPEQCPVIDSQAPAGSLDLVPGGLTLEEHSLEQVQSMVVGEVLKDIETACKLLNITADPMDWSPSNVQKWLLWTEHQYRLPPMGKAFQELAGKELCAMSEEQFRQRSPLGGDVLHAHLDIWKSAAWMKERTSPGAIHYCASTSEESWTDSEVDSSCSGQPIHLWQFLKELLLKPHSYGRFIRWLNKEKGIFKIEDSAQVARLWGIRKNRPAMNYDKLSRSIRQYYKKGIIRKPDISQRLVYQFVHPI
In short, it runs like this:
as §1

The target in the next test is T5, ETV7 (Homo sapiens, UniProt Q9Y603 1-341).
T5 sequence: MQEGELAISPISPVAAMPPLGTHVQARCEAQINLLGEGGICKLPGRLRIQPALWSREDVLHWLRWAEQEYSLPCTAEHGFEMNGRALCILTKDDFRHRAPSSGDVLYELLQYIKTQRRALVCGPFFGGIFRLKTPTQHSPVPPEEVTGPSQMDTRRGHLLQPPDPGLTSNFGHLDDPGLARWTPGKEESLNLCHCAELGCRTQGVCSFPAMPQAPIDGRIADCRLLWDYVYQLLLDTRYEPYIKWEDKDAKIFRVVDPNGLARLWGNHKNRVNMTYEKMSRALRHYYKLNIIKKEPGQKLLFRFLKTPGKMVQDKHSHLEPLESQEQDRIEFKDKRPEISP
Put shortly: as §1

The next test concerns the target T6, ELF5 (Homo sapiens, UniProt Q9UKW6-2 1-255).
T6 sequence: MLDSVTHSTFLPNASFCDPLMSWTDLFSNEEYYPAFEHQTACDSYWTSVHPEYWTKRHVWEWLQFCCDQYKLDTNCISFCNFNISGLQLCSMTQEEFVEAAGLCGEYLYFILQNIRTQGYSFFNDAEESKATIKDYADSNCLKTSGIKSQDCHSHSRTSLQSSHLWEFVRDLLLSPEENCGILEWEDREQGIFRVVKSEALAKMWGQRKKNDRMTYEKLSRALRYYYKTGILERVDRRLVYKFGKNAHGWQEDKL
In short, it runs like this: as §1

A further test has as its target T7, ETV3 (Homo sapiens, UniProt P41162-2 1-143).
T7 sequence: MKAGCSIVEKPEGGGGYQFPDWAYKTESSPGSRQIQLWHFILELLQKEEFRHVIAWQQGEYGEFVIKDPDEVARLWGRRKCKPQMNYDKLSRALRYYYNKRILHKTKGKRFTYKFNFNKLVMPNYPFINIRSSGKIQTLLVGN
Put shortly:
as §1

Another test addresses ETV6 (Homo sapiens, UniProt P41212 1-452). Put shortly:
as §1

Sequence of ETV6 (P41212 whole entry): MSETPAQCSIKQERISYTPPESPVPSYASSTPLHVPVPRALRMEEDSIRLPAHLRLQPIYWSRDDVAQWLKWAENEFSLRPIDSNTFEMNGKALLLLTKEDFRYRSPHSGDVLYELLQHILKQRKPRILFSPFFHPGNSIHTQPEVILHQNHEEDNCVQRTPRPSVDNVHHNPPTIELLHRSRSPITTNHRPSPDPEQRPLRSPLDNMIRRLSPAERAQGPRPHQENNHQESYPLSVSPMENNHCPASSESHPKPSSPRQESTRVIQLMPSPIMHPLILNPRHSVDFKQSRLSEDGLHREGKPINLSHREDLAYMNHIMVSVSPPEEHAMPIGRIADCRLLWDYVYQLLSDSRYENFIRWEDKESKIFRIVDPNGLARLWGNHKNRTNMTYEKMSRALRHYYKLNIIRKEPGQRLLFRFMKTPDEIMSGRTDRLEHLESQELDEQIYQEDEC

Take TGTTAT: the binding signal with ERF is 1.47 fold enrichment (6-mer frequency, TF over GST control); in the test with ETV3L, 1.49 fold enrichment (6-mer frequency, TF over GST control); in the test with ETS2, 1.34 fold enrichment (6-mer frequency, TF over GST control); with SPDEF it was 1.41 fold enrichment (6-mer frequency, TF over GST control); in the test with ETV7 it was 1.24 fold enrichment (6-mer frequency, TF over GST control); with ELF5, 1.36 fold enrichment (6-mer frequency, TF over GST control). For the same sequence, the binding signal with ETV3 was 1.32 fold enrichment (6-mer frequency, TF over GST control); in the test with ETV6, 1.39 fold enrichment (6-mer frequency, TF over GST control).

Turning to ACTGCT, the binding signal is 1.27 fold enrichment (6-mer frequency, TF over GST control) in the test with ERF; 1.41 fold enrichment (6-mer frequency, TF over GST control) with ETV3L; 1.38 fold enrichment (6-mer frequency, TF over GST control) with ETS2; 1.26 fold enrichment (6-mer frequency, TF over GST control) in the test with SPDEF; 1.4 fold enrichment (6-mer frequency, TF over GST control) in the test with ETV7; 1.33 fold enrichment (6-mer frequency, TF over GST control) with ELF5. For the same sequence, the binding signal with ETV3 was 1.42 fold enrichment (6-mer frequency, TF over GST control); with ETV6 it was 1.33 fold enrichment (6-mer frequency, TF over GST control).

In the case of TACCTT, the binding signal with ERF was 1.51 fold enrichment (6-mer frequency, TF over GST control); in the test with ETV3L it was 1.34 fold enrichment (6-mer frequency, TF over GST control); in the test with ETS2 it was 1.44 fold enrichment (6-mer frequency, TF over GST control); in the test with SPDEF it was 1.39 fold enrichment (6-mer frequency, TF over GST control); with ETV7, 1.37 fold enrichment (6-mer frequency, TF over GST control); with ELF5, 1.49 fold enrichment (6-mer frequency, TF over GST control). Also, the binding signal with ETV3 was 1.29 fold enrichment (6-mer frequency, TF over GST control); with ETV6, 1.5 fold enrichment (6-mer frequency, TF over GST control).

With TTTTCA, the binding signal in the test with ERF was 1.24 fold enrichment (6-mer frequency, TF over GST control); in the test with ETV3L, 1.26 fold enrichment (6-mer frequency, TF over GST control); with ETS2, 1.14 fold enrichment (6-mer frequency, TF over GST control); with SPDEF, 1.18 fold enrichment (6-mer frequency, TF over GST control); in the test with ETV7 it was 1.26 fold enrichment (6-mer frequency, TF over GST control); with ELF5, 1.25 fold enrichment (6-mer frequency, TF over GST control). The binding signal is 1.31 fold enrichment (6-mer frequency, TF over GST control) with ETV3 and 1.21 fold enrichment (6-mer frequency, TF over GST control) with ETV6.

As to CTATTC, the binding signal was 1.33 fold enrichment (6-mer frequency, TF over GST control) with ERF; 1.4 fold enrichment (6-mer frequency, TF over GST control) with ETV3L; 1.32 fold enrichment (6-mer frequency, TF over GST control) with ETS2; 1.41 fold enrichment (6-mer frequency, TF over GST control) in the test with SPDEF; 1.34 fold enrichment (6-mer frequency, TF over GST control) with ETV7; 1.29 fold enrichment (6-mer frequency, TF over GST control) with ELF5. Also, the binding signal with ETV3 is 1.33 fold enrichment (6-mer frequency, TF over GST control); with ETV6, 1.4 fold enrichment (6-mer frequency, TF over GST control).

In the case of ATCTCT, the binding signal with ERF was 1.38 fold enrichment (6-mer frequency, TF over GST control); in the test with ETV3L it was 1.27 fold enrichment (6-mer frequency, TF over GST control); in the test with ETS2, 1.29 fold enrichment (6-mer frequency, TF over GST control); in the test with SPDEF, 1.18 fold enrichment (6-mer frequency, TF over GST control); with ETV7 it was 1.14 fold enrichment (6-mer frequency, TF over GST control); with ELF5 it was 1.25 fold enrichment (6-mer frequency, TF over GST control). The binding signal with ETV3 was 1.25 fold enrichment (6-mer frequency, TF over GST control); with ETV6 it was 1.27 fold enrichment (6-mer frequency, TF over GST control).

ACCCTT: the binding signal with ERF was 1.2 fold enrichment (6-mer frequency, TF over GST control); with ETV3L, 1.21 fold enrichment (6-mer frequency, TF over GST control); with ETS2 it was 1.1 fold enrichment (6-mer frequency, TF over GST control); in the test with SPDEF it was 1.2 fold enrichment (6-mer frequency, TF over GST control); with ETV7, 1.1 fold enrichment (6-mer frequency, TF over GST control); with ELF5, 1.19 fold enrichment (6-mer frequency, TF over GST control). Further, the binding signal was 1.19 fold enrichment (6-mer frequency, TF over GST control) in the test with ETV3 and 1.15 fold enrichment (6-mer frequency, TF over GST control) with ETV6.

Turning to TCCGCA, the binding signal in the test with ERF was 1.95 fold enrichment (6-mer frequency, TF over GST control); in the test with ETV3L it was 2.08 fold enrichment (6-mer frequency, TF over GST control); with ETS2, 2.26 fold enrichment (6-mer frequency, TF over GST control); in the test with SPDEF, 2.24 fold enrichment (6-mer frequency, TF over GST control); with ETV7 it was 1.98 fold enrichment (6-mer frequency, TF over GST control); in the test with ELF5 it was 2.61 fold enrichment (6-mer frequency, TF over GST control). The binding signal was 2.27 fold enrichment (6-mer frequency, TF over GST control) with ETV3 and 2.18 fold enrichment (6-mer frequency, TF over GST control) in the test with ETV6.

Values taken from PMC7862700, “An all-to-all approach to the identification of sequence-specific readers for epigenetic DNA modifications on cytosine”.
